# Experimental data from the supplement of paper PMC7393113.
# ± gives the standard deviation of the averaged measurements.
# Test system: iBMDM (immortalised mouse bone-marrow-derived macrophages), LPS-stimulated
# Assay: mitochondrial superoxide (MitoSOX fluorescence) fold increase over unstimulated control; higher = more LPS-induced mitochondrial ROS (less inhibition)
# Details: inhibitor concentration: 500 nM; LPS: 100 ng/ml; time after LPS: 1 h
# Outline: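 Immortalised mouse bone-marrow-derived macrophages were seeded in triplicate in black 96-well plates and moved to phenol-red-free 1% FCS/DMEM for 20 h. They were pretreated 30 min with kinase inhibitors (500 nM), loaded with 1 μM MitoSox for 10 min, then given LPS (100 ng/ml). Fluorescence (excitation/emission 510/580 nm, ClarioStar plate reader) was read every 60 min for 4 h. Mitochondrial superoxide is fold induction over untreated control macrophages, averaged over three replicates.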
row,Compound,mitochondrial superoxide
1,CCN1CCN(Cc2ccc(-c3cc4c(N[C@H](C)c5ccccc5)ncnc4[nH]3)cc2)CC1,1.08 ± 0.019
2,C#Cc1cccc(Nc2ncnc3cc(OCCOC)c(OCCO)cc23)c1,1.16 ± 0.089
3,CNC(=O)c1cc(Oc2ccc(NC(=O)Nc3ccc(Cl)c(C(F)(F)F)c3)cc2)ccn1 [Sorafenib],1.48 ± 0.09
4,C=CC(=O)Nc1cc2c(Nc3ccc(F)c(Cl)c3)ncnc2cc1OCCCN1CCOCC1 [Canertinib (CI-1033)],1.59 ± 0.093
5,N#C/C(=C(/N)Sc1ccc(N)cc1)c1ccccc1C(F)(F)F,1.35 ± 0.024
6,COc1cc2nccc(Oc3ccc(NC(=O)NC4CC4)c(Cl)c3)c2cc1C(N)=O [Lenvatinib (E7080)],1.45 ± 0.042
7,CC(=O)c1c(C)c2cnc(Nc3ccc(N4CCNCC4)cn3)nc2n(C2CCCC2)c1=O,1.45 ± 0.032
8,NC(=O)Nc1sc(-c2ccc(F)cc2)cc1C(N)=O,1.15 ± 0.055
9,C=CC(=O)Nc1ccc2ncnc(Nc3cccc(Br)c3)c2c1,1.12 ± 0.053
10,Cc1cnc(Nc2ccc(OCCN3CCCC3)cc2)nc1Nc1cccc(S(=O)(=O)NC(C)(C)C)c1,1.18 ± 0.14
11,NC(=O)Nc1cc(-c2cccc(F)c2)sc1C(=O)N[C@H]1CCCNC1,1.08 ± 0.056
12,O=C1NC(=O)C(=Cc2ccc(-c3ccc(F)cc3)o2)S1 (stereo in doubt),1.28 ± 0.044
13,CC(C)n1nc(-c2cc3cc(O)ccc3[nH]2)c2c(N)ncnc21,1.03 ± 0.088
14,CNC(=O)c1ccccc1Nc1nc(Nc2ccc(N3CCOCC3)cc2OC)ncc1Cl,1.12 ± 0.084
15,CN(C)CCOc1ccc(-c2nc(-c3ccncc3)c(-c3ccc4c(c3)CC/C4=N\O)[nH]2)cc1,1.07 ± 0.036
16,COc1cc2ncnc(Oc3cccc(NC(=O)Nc4cc(C(C)(C)C(F)(F)F)on4)c3)c2cc1OC,1.36 ± 0.027
17,O=c1cc(N2CCOCC2)oc2c1ccc1ccccc12,1.13 ± 0.049
18,COc1cc(Nc2ncc(F)c(Nc3ccc4c(n3)NC(=O)C(C)(C)O4)n2)cc(OC)c1OC,1.1 ± 0.027
19,Cc1c(Cn2c(C)nc3c(C(=O)O)cc(N4CCOCC4)cc32)cccc1C(F)(F)F,1.394 ± 0.013

row,Compound,mitochondrial superoxide
1,Cc1nc(NC(=O)N2CCC[C@H]2C(N)=O)sc1-c1ccnc(C(C)(C)C(F)(F)F)c1,1.3 ± 0.032
2,CCN(CCO)CCCOc1ccc2c(Nc3cc(CC(=O)Nc4cccc(F)c4)[nH]n3)ncnc2c1 [Barasertib (AZD1152-HQPA)],1.33 ± 0.093
3,COc1cc2nccc(Oc3ccc(NC(=O)Nc4cc(C)on4)c(Cl)c3)c2cc1OC [Tivozanib (AV-951)],1.14 ± 0.031
4,CC(C)CC(=O)Nc1n[nH]c2c1CN(C(=O)C1CCN(C)CC1)C2(C)C,1.08 ± 0.049
5,NC(=O)c1ccc(N(C(N)=O)c2c(F)cccc2F)nc1-c1ccc(F)cc1F,1.2 ± 0.026
6,Cc1ccc(NC(=O)c2ccc(CN3CCN(C)CC3)cc2)cc1Nc1nc(-c2cccnc2)cs1 [Masitinib (AB1010)],1.44 ± 0.013
7,OCCn1cc(-c2cnc3nnn(Cc4ccc5ncccc5c4)c3n2)cn1,1.37 ± 0.059
8,"Cc1[nH]c(/C=C2\C(=O)Nc3ccccc32)c(C)c1CCC(=O)O [TSU-68 (SU6668, Orantinib)]",2.12 ± 0.096
9,COc1ccc(-c2cc3c(C)nc(N)nc3n([C@H]3CC[C@H](OCCO)CC3)c2=O)cn1,1.37 ± 0.058
10,Cc1c(CN2CCN(C(=O)[C@H](C)O)CC2)sc2c(N3CCOCC3)nc(-c3cnc(N)nc3)nc12,1.266 ± 0.011
11,CCCCOc1c(C(=O)c2c(F)cc(C)cc2F)c[nH]c2nncc1-2,1.16 ± 0.027
12,C=CC(=O)Nc1cccc(Oc2nc(Nc3ccc(N4CCN(C)CC4)cc3OC)ncc2Cl)c1,1.42 ± 0.03
13,"CN1CCN(c2ccc3nc(-c4c(N)c5c(F)cccc5[nH]c4=O)[nH]c3c2)CC1 [Dovitinib (TKI-258, CHIR-258)]",1.62 ± 0.087
14,CC(=O)Nc1nc(C)c(-c2ccc(Cl)c(S(=O)(=O)NCCO)c2)s1,1.02 ± 0.067
15,Cc1cc(C)nc(NS(=O)(=O)c2ccc(NC(=S)NC(=O)COc3ccc(Br)cc3Cl)cc2)n1,1.42 ± 0.087
16,Cc1ccccc1-n1c(Cn2nc(-c3cccc(O)c3)c3c(N)ncnc32)nc2cccc(C)c2c1=O,1.28 ± 0.017
17,CCN(CC)CCCCNc1ncc2cc(-c3cc(OC)cc(OC)c3)c(NC(=O)NC(C)(C)C)nc2n1,1.16 ± 0.036
18,Cc1ccc(F)c(NC(=O)Nc2ccc(-c3cccc4[nH]nc(N)c34)cc2)c1 [Linifanib (ABT-869)],1.66 ± 0.077

# Same assay, conditions: inhibitor concentration: 500 nM; LPS: 100 ng/ml; time after LPS: 2 h
row,Compound,mitochondrial superoxide
1,CCN1CCN(Cc2ccc(-c3cc4c(N[C@H](C)c5ccccc5)ncnc4[nH]3)cc2)CC1,1.11 ± 0.04
2,C#Cc1cccc(Nc2ncnc3cc(OCCOC)c(OCCO)cc23)c1,1.2 ± 0.038
3,CNC(=O)c1cc(Oc2ccc(NC(=O)Nc3ccc(Cl)c(C(F)(F)F)c3)cc2)ccn1 [Sorafenib],1.45 ± 0.032
4,C=CC(=O)Nc1cc2c(Nc3ccc(F)c(Cl)c3)ncnc2cc1OCCCN1CCOCC1 [Canertinib (CI-1033)],1.55 ± 0.14
5,N#C/C(=C(/N)Sc1ccc(N)cc1)c1ccccc1C(F)(F)F,1.42 ± 0.092
6,COc1cc2nccc(Oc3ccc(NC(=O)NC4CC4)c(Cl)c3)c2cc1C(N)=O [Lenvatinib (E7080)],1.71 ± 0.053
7,CC(=O)c1c(C)c2cnc(Nc3ccc(N4CCNCC4)cn3)nc2n(C2CCCC2)c1=O,1.45 ± 0.037
8,NC(=O)Nc1sc(-c2ccc(F)cc2)cc1C(N)=O,1.2 ± 0.045
9,C=CC(=O)Nc1ccc2ncnc(Nc3cccc(Br)c3)c2c1,1.29 ± 0.027
10,Cc1cnc(Nc2ccc(OCCN3CCCC3)cc2)nc1Nc1cccc(S(=O)(=O)NC(C)(C)C)c1,1.33 ± 0.21
11,NC(=O)Nc1cc(-c2cccc(F)c2)sc1C(=O)N[C@H]1CCCNC1,1.11 ± 0.028
12,O=C1NC(=O)C(=Cc2ccc(-c3ccc(F)cc3)o2)S1 (stereo in doubt),1.55 ± 0.089
13,CC(C)n1nc(-c2cc3cc(O)ccc3[nH]2)c2c(N)ncnc21,1.15 ± 0.12
14,CNC(=O)c1ccccc1Nc1nc(Nc2ccc(N3CCOCC3)cc2OC)ncc1Cl,1.11 ± 0.056
15,CN(C)CCOc1ccc(-c2nc(-c3ccncc3)c(-c3ccc4c(c3)CC/C4=N\O)[nH]2)cc1,1.15 ± 0.075
16,COc1cc2ncnc(Oc3cccc(NC(=O)Nc4cc(C(C)(C)C(F)(F)F)on4)c3)c2cc1OC,1.562 ± 0.0063
17,O=c1cc(N2CCOCC2)oc2c1ccc1ccccc12,1.11 ± 0.062
18,COc1cc(Nc2ncc(F)c(Nc3ccc4c(n3)NC(=O)C(C)(C)O4)n2)cc(OC)c1OC,1.14 ± 0.016
19,Cc1c(Cn2c(C)nc3c(C(=O)O)cc(N4CCOCC4)cc32)cccc1C(F)(F)F,1.502 ± 0.0056

row,Compound,mitochondrial superoxide
1,Cc1nc(NC(=O)N2CCC[C@H]2C(N)=O)sc1-c1ccnc(C(C)(C)C(F)(F)F)c1,1.46 ± 0.052
2,CCN(CCO)CCCOc1ccc2c(Nc3cc(CC(=O)Nc4cccc(F)c4)[nH]n3)ncnc2c1 [Barasertib (AZD1152-HQPA)],1.39 ± 0.13
3,COc1cc2nccc(Oc3ccc(NC(=O)Nc4cc(C)on4)c(Cl)c3)c2cc1OC [Tivozanib (AV-951)],1.17 ± 0.037
4,CC(C)CC(=O)Nc1n[nH]c2c1CN(C(=O)C1CCN(C)CC1)C2(C)C,1.13 ± 0.04
5,NC(=O)c1ccc(N(C(N)=O)c2c(F)cccc2F)nc1-c1ccc(F)cc1F,1.27 ± 0.087
6,Cc1ccc(NC(=O)c2ccc(CN3CCN(C)CC3)cc2)cc1Nc1nc(-c2cccnc2)cs1 [Masitinib (AB1010)],1.52 ± 0.067
7,OCCn1cc(-c2cnc3nnn(Cc4ccc5ncccc5c4)c3n2)cn1,1.41 ± 0.018
8,"Cc1[nH]c(/C=C2\C(=O)Nc3ccccc32)c(C)c1CCC(=O)O [TSU-68 (SU6668, Orantinib)]",2.2 ± 0.093
9,COc1ccc(-c2cc3c(C)nc(N)nc3n([C@H]3CC[C@H](OCCO)CC3)c2=O)cn1,1.53 ± 0.056
10,Cc1c(CN2CCN(C(=O)[C@H](C)O)CC2)sc2c(N3CCOCC3)nc(-c3cnc(N)nc3)nc12,1.44 ± 0.057
11,CCCCOc1c(C(=O)c2c(F)cc(C)cc2F)c[nH]c2nncc1-2,1.25 ± 0.066
12,C=CC(=O)Nc1cccc(Oc2nc(Nc3ccc(N4CCN(C)CC4)cc3OC)ncc2Cl)c1,1.53 ± 0.052
13,"CN1CCN(c2ccc3nc(-c4c(N)c5c(F)cccc5[nH]c4=O)[nH]c3c2)CC1 [Dovitinib (TKI-258, CHIR-258)]",1.7 ± 0.026
14,CC(=O)Nc1nc(C)c(-c2ccc(Cl)c(S(=O)(=O)NCCO)c2)s1,1.15 ± 0.03
15,Cc1cc(C)nc(NS(=O)(=O)c2ccc(NC(=S)NC(=O)COc3ccc(Br)cc3Cl)cc2)n1,1.45 ± 0.1
16,Cc1ccccc1-n1c(Cn2nc(-c3cccc(O)c3)c3c(N)ncnc32)nc2cccc(C)c2c1=O,1.34 ± 0.033
17,CCN(CC)CCCCNc1ncc2cc(-c3cc(OC)cc(OC)c3)c(NC(=O)NC(C)(C)C)nc2n1,1.11 ± 0.048
18,Cc1ccc(F)c(NC(=O)Nc2ccc(-c3cccc4[nH]nc(N)c34)cc2)c1 [Linifanib (ABT-869)],1.72 ± 0.074
